Laboratory results published in the supplement of paper PMC11417369.
± gives the standard deviation of the averaged measurements. In all, about 25,000 sequences were measured (“ln(normalized median fluorescence intensity)”: median about 8.6, highest 2% from about 10 on). Many of the other results were omitted from the sample, so the highest values are more common in it than they were.

test system: PfAP2-EXP AP2 domain (GST-tagged); experiment: gcPBM binding intensity (ln(normalized median fluorescence intensity)); higher = stronger DNA binding
Summary of the method: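 An Agilent 4 × 180k array of primer-extended double-stranded 36-bp intergenic genomic probes, with negative controls, was incubated for 1 h with GST-tagged P. falciparum DNA-binding domains expressed in E. coli. Alexa488 anti-GST antibody detected bound protein, scanned at 488 nm. Binding intensity is the highest Masliner-normalised natural-log median intensity across replicate spots of either probe orientation.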

First: AATAAATAAAGAAGTACACACATATATATATATATA [CACACA_site4314]
Second: ATGATATGGATAAATACACACAATAAAATAATGTCT [CACACA_site6786]
The “gcPBM binding intensity (ln)” value of the first is higher: 10.1 ± 0.41 for the first, 8.71 ± 0.43 for the second.

“TATATATATTTATGTACACACACACCGATAAATAAA [CACACA_site4404]” and “AATATATATATATATACACACACACCGATATATATA [CACACA_site8158]” are within error of each other in “gcPBM binding intensity (ln)” value: 8.91 ± 0.48 for the first, 8.79 ± 0.33 for the second.

“TATATATATATATACACACACACACCGATATATATA [CACACA_site8813]” and “TATATATATATATGTACACACACACCGATAAATAAA [CACACA_site8041]” are within error of each other in “gcPBM binding intensity (ln)” value: 10.3 ± 0.41 for the first, 10.21 ± 0.085 for the second.

“TATGTACAAATATGTACACACACACCGATATATATA [CACACA_site4487]” and “TATACATACATACATACACACACACCGATATATACA [CACACA_site8184]” are within error of each other in “gcPBM binding intensity (ln)” value: 8.76 ± 0.18 for the first, 8.78 ± 0.42 for the second.

First: TATATATATATGTGTACACATGTCGCATTTTTTTAT [CACACA_site4648]
Second: TGATAATTTCATTTTGCATGTGACAATACAAGATGT [TGCATGCA_site203]
The “gcPBM binding intensity (ln)” value of the first is higher: 10 ± 0.26 for the first, 8.59 ± 0.18 for the second.

“AAAAAAATAATATAAATAATGAAAAGATATAAATAA [GTGCAC_negctrl_site432]” and “ATGCTTCCTTAGGAATGTACACACATATATAATATG [XGTACX_site873]” are within error of each other in “gcPBM binding intensity (ln)” value: 8.54 ± 0.35 for the first, 8.69 ± 0.35 for the second.

“TAGAAAAAAATAGATGCATGCAATGAATGAATAATA [TGCATGCA_site14]” and “AAAATATATATAAATGCATGCATAATGAAATATATA [TGCATGCA_site39]” are within error of each other in “gcPBM binding intensity (ln)” value: 10.3 ± 0.17 for the first, 9.95 ± 0.21 for the second.

“TAATAAAATGTACACGCATGCAATAGAATATAAAGT [TGCATGCA_site905]” and “TAAAATATAATAAAATGTACACGCATGCAATAGAAT [XGTACX_site7434]” are within error of each other in “gcPBM binding intensity (ln)” value: 10.3 ± 0.79 for the first, 9.99 ± 0.47 for the second.

“ATAGAAATAAAATAAAATAAAAAAAAAATAATGAAA [CACACA_negctrl_site1565]” and “CAAAAATAATAGAATACATGCAAAAATAAATGTATA [TGCATGCA_site196]” are within error of each other in “gcPBM binding intensity (ln)” value: 8.64 ± 0.43 for the first, 9 ± 0.071 for the second.

“ATTCTACCACGCGATATACACACTTGTAGACATCTT [CACACA_site188]” and “TTTAAAAATTTGATCAAACACACGTTGCATAAATTA [CACACA_site3945]” are within error of each other in “gcPBM binding intensity (ln)” value: 8.97 ± 0.49 for the first, 8.87 ± 0.47 for the second.

“TTGTTTAACTTGTTAAATATAATGTATCTGTGGATA [GTGCAC_negctrl_site108]” and “TTAATACTTTTTTCTGTACACACTTGATTTACTATA [CACACA_site2799]” are within error of each other in “gcPBM binding intensity (ln)” value: 8.12 ± 0.4 for the first, 8.95 ± 0.44 for the second.

Going from “AAAATTGTTATTTTATGTACTTATATTTATTTATTT [XGTACX_site3478]” to “TATATATATATATATTGTACTTTATATGTTCTTATA [XGTACX_site7545]”, the “gcPBM binding intensity (ln)” value rises from 8.53 ± 0.27 to 10.3 ± 0.11.

Compared with “TATTTATTGTGATACTTATATTATTTTATGATTAAA [CACACA_negctrl_site901]”, “ATATATATATATATATGTACTTATTTATTTATTTAT [XGTACX_site4645]” is higher in “gcPBM binding intensity (ln)” value: 8.27 ± 0.37 for the first, 10.2 ± 0.51 for the second.

First: ATATATATATATAGTTGTACTTAATTTTATATGTTA [XGTACX_site5256]
Second: ATATATATGTATGTATGTACTTATTTATTTATTTAT [XGTACX_site7740]
The “gcPBM binding intensity (ln)” value of the first is higher: 10.2 ± 0.15 for the first, 8.32 ± 0.16 for the second.

First: TTTTTATTTATATGATACTTATATATATATATATAT [CACACA_negctrl_site462]
Second: ATGTTTATTTATTTATGTACTTATATATTTATATAT [XGTACX_site7924]
The “gcPBM binding intensity (ln)” value of the first is higher: 10.2 ± 0.16 for the first, 8.78 ± 0.34 for the second.

“TACTTATTGTGATACTTATATTATTTTATGATTAAA [XGTACX_negctrl_site353]” and “TTGTTAATATATATATGTACTTATTTATTTATTTAT [XGTACX_site2274]” are within error of each other in “gcPBM binding intensity (ln)” value: 8.36 ± 0.39 for the first, 8.51 ± 0.35 for the second.

“ATATATATATATATATGTACTTATTTATATATTTAT [XGTACX_site7811]” and “TATATATATATATATTGTACTTATGTTTATATTCAT [XGTACX_site6258]” are the same in “gcPBM binding intensity (ln)” value: 10.1 ± 0.25 for the first, 10.1 ± 0.2 for the second.

“ATCTTTTCATATTGCTGTACAAATTATTTTCATTCG [XGTACX_site492]” and “AGAATTATATACACAAGTACATAATGACATATATAT [XGTACX_site5617]” are within error of each other in “gcPBM binding intensity (ln)” value: 9.05 ± 0.45 for the first, 8.42 ± 0.35 for the second.

First: TATCATTTATATATGTGTACTTATTTATTTATTTAT [XGTACX_site7961]
Second: ATATATATATATATATGTACTTATGTCATCATTAAA [XGTACX_site5316]
The “gcPBM binding intensity (ln)” value of the first is lower: 8.82 ± 0.45 for the first, 10.3 ± 0.35 for the second.

First: ATATTTTTTTTTTTATGTACTTATTTATAATTATTT [XGTACX_site5279]
Second: ATATATATATATATATGTACTTATTTATTTATATTA [XGTACX_site4646]
The “gcPBM binding intensity (ln)” value of the first is lower: 8.67 ± 0.37 for the first, 10.3 ± 0.39 for the second.

Going from “GTATGTATATATGTATGTACTTATGTATCATTATTA [XGTACX_site2438]” to “TAAATATATATTATATGTACTTATATATATATATAT [XGTACX_site4448]”, the “gcPBM binding intensity (ln)” value rises from 8.35 ± 0.26 to 9.85 ± 0.3.

“TTATATATTTTTATGTGTACTTATATATATATATAT [XGTACX_site6211]” and “ATATATATATATATATGTACTTATTAAGATTAAAAA [XGTACX_site61]” are within error of each other in “gcPBM binding intensity (ln)” value: 10 ± 0.13 for the first, 10.2 ± 0.2 for the second.

First: ATTTATTTATTTATATGTACTTATATATGTATTTTC [XGTACX_site6269]
Second: ATATATATATATATATGTACTTATTTATTTTATATA [XGTACX_site8810]
The “gcPBM binding intensity (ln)” value of the first is lower: 8.85 ± 0.25 for the first, 10.2 ± 0.24 for the second.

Going from “TATATATTATATATATGTACTTATTTATTAATTTAT [XGTACX_site5253]” to “ATATATATATATATGTGTACTTATATATTTAAAAAA [XGTACX_site1761]”, the “gcPBM binding intensity (ln)” value rises from 8.29 ± 0.25 to 10 ± 0.27.
